For 40 compounds, growth results are on record in PubChem BioAssay (NCI).

SMILES strings stand for the structures. This is part of a sample that, as a whole, favours compounds with a hit. Of some 83,000 tested, about 20% had one in any assay.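 Testing used 96-well plates and a 48-hour single-concentration exposure. Example: -40 means 40% of the starting cells died.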 Active and inactive are the calls of the source. How the source made its calls: active means growth percent below 10; inactive means the rest.

For the test, the system named is SW-620 colon. Nature of the test: NCI-60 one-dose screen, 48 h (100 = growth as untreated, 0 = no growth, -100 = all killed). The note with it: 10 µM unless noted.
With `CC1(C)CC[C@]2(C(=O)N3CCOCC3)CC[C@]3(C)C(=CC[C@@H]4[C@@]5(C)C/C(=C/c6ccncc6)C(=O)C(C)(C)[C@@H]5CC[C@]43C)[C@@H]2C1`, the growth was 10.4% (inactive).

In the case of `O=C(Nc1cccnc1Nc1ccc(Cl)cc1)c1cn(Cc2ccc(F)cc2)nn1`, the growth is 114% (inactive).

As to `C=C1C(=O)O[C@H]2[C@H]1CC/C(CNC(=O)c1cc3ccccc3[nH]1)=C\CC[C@@]1(C)O[C@@H]21`, the growth is -57.4% (active).

With `C=CCN=C(N)SCCCCCCSC(N)=NCC=C`, the growth is 94.7% (inactive).

As for `CNC(=O)c1c(NC(=O)c2ccc(C(C)(C)C)cc2)sc2c(CN(C)C)c(O)ccc12`, the growth was -85.8% (active).

On to `COc1ccc(C/C(C)=C(\c2ccc(O)cc2)c2ccc(OCCN3CCCC3)cc2)cc1`, for which the growth is 104% (inactive).

In the case of `S=c1ssnc1-c1cccs1`, the growth was 83.7% (inactive).

Turning to `COc1cc(/C=C/c2cc(/C=C/c3ccc(O)c(OC)c3)n(C(=O)Nc3ccc(F)cc3)n2)ccc1O`, the growth is 10.5% (inactive).

For the compound `COc1cc2c3c(n(CCCCNCCCn4c5c(c6cc(OC)c(OC)cc6c4=O)C(=O)c4cc6c(cc4-5)OCO6)c(=O)c2cc1OC)-c1cc2c(cc1C3=O)OCO2`, the growth was 95.2% (inactive).

As for `COc1cc(-c2cc(-c3ccc(Nc4ncnc5cc(Cl)ccc45)cc3)nc(N3CCN(C)CC3)n2)cc(OC)c1OC`, the growth was 72.4% (inactive).

As for `COc1cc(C(=O)/C=C/c2ccc(N3CCN(C)CC3)cc2)cc(OC)c1OC`, the growth was 88% (inactive).

As for `Cc1ccc2[nH]c(=O)c3c(c2c1)OC(N)=C(C#N)C31C(=O)c2cccc3cccc1c23` (stereo not given), the growth is 101% (inactive).

As to `Cn1c(=O)c2c(nc(NC3=NS(=O)(=O)c4ccccc43)n2Cc2ccccc2)n(C)c1=O`, the growth was 102% (inactive).

For the compound `COc1ccc(C/C(C)=C(/c2ccc(OCCN3CCCCCC3)cc2)c2ccc(OC(=O)NCc3ccccc3)cc2)cc1`, the growth was 81.4% (inactive).

On to `Cn1cc(-c2csc(-c3cn(C(=O)OC(C)(C)C)c4ccccc34)n2)c2ccnc(Cl)c21`, for which the growth is 56.2% (inactive).

As to `CCN(C(=O)N1CCN(c2cc3c(cc2F)c(=O)c(C(=O)O)cn3C2CC2)CC1)c1nc(-c2ccc(C)cc2)cs1`, the growth is 18.5% (inactive).

`COC(=O)c1nc(-c2ccccc2)oc1S(=O)(=O)N1CCC(C(N)=O)CC1`: the growth was 25.4% (inactive).

On to `CCCCSCC(=O)c1ccccc1`, for which the growth is 105% (inactive).

In the case of `Cc1ccc(Nc2nc(-c3ccc(F)cc3)c(C#N)c(=O)n2C)cc1`, the growth was 68.9% (inactive).

Consider `COc1cccc(OC)c1Oc1c(-c2nc3ccccc3s2)c(C)nn1-c1ccccc1`, for which the growth is 88% (inactive).

With `Cc1ccccc1CNc1c2ccccc2nc2ccccc12`, the growth was 13.8% (inactive).

In the case of `COc1ccc2nc3ccccc3c(NCc3ccc(F)cc3)c2c1`, the growth is 14.7% (inactive).

As for `O=C1NC(=O)c2c1c1c3ccccc3[nH]c1c1oc3cc(Br)ccc3c21`, the growth is 51.5% (inactive).

Turning to `COc1ccc(-c2nnc(SCC(=O)Nc3ccc(/C(C)=N\O)cc3)n2-c2ccccc2)cc1OC`, the growth was 115% (inactive).

As for `CC1=CCC[C@@H]2C1(C)CC[C@H](C)[C@@]2(C)CC1=CC(=O)C(SC(C)(C)C)=CC1=O` (stereo not given in full), the growth was 78.9% (inactive).

Consider `CCn1cc(CNc2ccc(C(=O)Nc3cc4cc(OC)c(OC)cc4c(C)n3)cc2)c(C)n1`, for which the growth was 59.9% (inactive).

`CCCCN1C(=O)/C(=c2\sc3n(c2=O)NC2C(N=3)N(CC)C(=O)N2CC)c2ccccc21` (stereo not given): the growth is 36.2% (inactive).

Regarding `NC(=O)c1c(NC(=O)c2ccc(Cl)cc2)sc2c1CCC(=O)C2`, the growth is 12.7% (inactive).

Consider `CC1(C)CC[C@]2(C(=O)O)CC[C@]3(C)C(=CC[C@@H]4[C@@]5(C)C[C@@H](Cc6cn([C@@H]7O[C@H](CO)[C@@H](O)[C@H](O)[C@H]7O)nn6)[C@H](O)C(C)(C)[C@@H]5CC[C@]43C)[C@@H]2C1`, for which the growth is 102% (inactive).

As for `CCNCc1ccc(O)c2ncccc12`, the growth is 33.1% (inactive).

Take `CC(C)c1ccc(C(=O)Nc2sc3cc(O)ccc3c2C#N)cc1`: the growth is 28.7% (inactive).

For the compound `CCOC(=O)c1c(NC(=O)CSc2n[nH]c3nc4ccccc4n23)sc(CC)c1C`, the growth was 104% (inactive).

Turning to `COc1cccc(/C=C/C(=O)c2cc3c(N)c(C(=O)Nc4cccc(Cl)c4C)sc3nc2C)c1`, the growth is -28.7% (active).

For the compound `Cc1nn(-c2ccccc2)c(N2CCCCC2)c1/C=N/NC(=O)Cn1c(=O)sc2ccccc21`, the growth is 81% (inactive).

For the compound `COC(=O)Cc1nc(C#N)c(N(C)C)o1`, the growth is 95.9% (inactive).

On to `N=C(N)c1ccc(-c2ccc(-c3ccc(Cl)cc3Cl)s2)cc1F`, for which the growth is -64% (active).

Regarding `C/C(C=O)=C\c1ccc2c(c1)OCO2`, the growth was 118% (inactive).

For the compound `Cc1ccc(/C=C(\C#N)C(=O)Nc2ncc(Cc3cc(Cl)ccc3Cl)s2)o1`, the growth was 53.4% (inactive).

In the case of `C[C@@H]1CC[C@@]2(OC1)O[C@H]1C[C@H]3[C@@H]4CC=C5C[C@@H](O[C@@H]6O[C@H](CO)[C@@H](O[C@@H]7O[C@@H](CO)[C@H](O)[C@H]7O)[C@H](O)[C@H]6O[C@@H]6O[C@@H](C)[C@H](O)[C@@H](O)[C@H]6O)CC[C@]5(C)[C@H]4CC[C@]3(C)[C@H]1[C@@H]2C`, the growth is -86.4% (active).

Regarding `CCOC(=O)c1cn2ncnc(Oc3ccc(NC(=O)NC4CC4)c(F)c3)c2c1C`, the growth was 96.2% (inactive).
